# Pf growth 96h: Primary qHTS for delayed death inhibitors of the malarial parasite plastid, 96 hour incubation. P. falciparum luciferase reporter growth, 96 h. Potency, µM (doses to about 28.7 µM), for the others: top-dose activity change, negative = inhibition, usual class: inhibitors. hit rate 6.9% among 320,000. AID 504834, 2011; also: % is scaled to controls: 0 for no effect and ±100 for the full control effect
#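 Luminescence readout: decreased luciferase signal marks inhibited growth of reporter-expressing P. falciparum in infected red cells (2% hematocrit, 0.05% parasitemia final), exposed to compound two generations (96 h, 37 C, 5% CO2).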
# Pf growth 48h: Primary qHTS for delayed death inhibitors of the malarial parasite plastid, 48 hour incubation. P. falciparum luciferase growth in erythrocytes, 48 h. Potency, µM (titrated, usually from 28.7 µM), for the others: at the top dose activity change, negative = inhibition, most hits filed as inhibitors. hit rate 5.9% among 310,000. AID 504832, 2011; also: % is scaled to controls: 0 for no effect and ±100 for the full control effect
#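 Erythrocytes infected with P. falciparum carrying an integrated firefly luciferase reporter (2% hematocrit, 0.1% parasitemia final) were exposed to compounds in RPMI 1640 with 0.5% Albumax at 37 C, 5% CO2. Growth inhibition was scored as reduced luminescence.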
# SARS PLP yeast: qHTS of Yeast-based Assay for SARS-CoV PLP; S. cerevisiae expressing SARS-CoV PLpro, growth rescue; Potency, µM (series often up to 32.9 µM), inactives show at the highest dose activity, positive = growth rescue, hits mostly activators; hit rate 0.19% among 330,000; calls by dose curve; also: 0% is about no effect; nearly all actives have a fitted effect of over 55% in size
# NS1 inh: qHTS Assay for Inhibitors of Influenza NS1 Protein Function; Potency, µM (highest dose often 46.1 µM), for the others: top-dose activity, positive = more growth; hit rate 0.4% among 270,000; AID 2326, 2010; calls by dose curve; also: actives are rising curves; nearly all actives have a fitted effect of over 50% in size
#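 OD600 was taken as the measure of yeast growth restored by compound in an NS1-expressing S. cerevisiae strain. Cells had been washed out of glucose medium and diluted 1:100 into galactose -URA medium, pH 6.0.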
# HCV inhibitor: qHTS Assay for Inhibitors of Hepatitis C Virus (HCV) | Huh7.5.1 HCVcc-Cre infection, luciferase reporter, 44 h | Potency, µM (series often up to 41.8 µM), for the others: at the highest dose activity change, negative = inhibition, hits mostly inhibitors | hit rate 3.4% among 340,000 | AID 651820, 2012; also: % is scaled to controls: 0 for no effect and ±100 for the full control effect
#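 A cell-based infection assay in which seeded cells (1,000 per well) receive test compound after 4 h, are inoculated with HCVcc-Cre at approximately 0.5 moi, and are incubated 44 h before luminescence detection.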
# AMA1 RON2 block: qHTS for Inhibitors of AMA1-RON; Towards Development of Antimalarial Drug Lead: Primary Screen. AlphaScreen AMA1-biotinylated RON2 peptide binding. Potency, µM (doses to about 58.2 µM), inactives show top-dose activity change, negative = inhibition, hits mostly inhibitors. hit rate 0.2% among 360,000;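 also: 0% = vehicle wells and -100% = peptide control; nearly all actives have a fitted effect of over 45% in size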
#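 AMA1 (3D7) with his tag at 25 nM final met compounds first, then biotinylated RON2 peptide at 25 nM; detection used donor plus acceptor beads, 10 µg/mL apiece, read by AlphaScreen after 30 min at room temperature.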
# * hit, by the source's call; ? = inconclusive; · = no result given; [ ] = remark or other dose. Shown are actives, neighbours in structure and some others; about 12% of the full set was active somewhere. Unless noted, calls follow the shape of the dose curve; as a rule, active = well fitted curve in the direction sought with a large enough effect; inconclusive = small, poorly fitted or top-dose-only effect, or another doubt; inactive = no such curve, though single readings can be large; an effect the other way counts as inactive or inconclusive. Potency is read from the fitted curve at half-maximal effect.
SMILES,Pf growth 96h,Pf growth 48h,SARS PLP yeast,NS1 inh,HCV inhibitor,AMA1 RON2 block
Cc1ccc(C)c(CSc2ncccc2C(=O)O)c1,7.4µM*,10%,?,-22%,19%,-8%
COP(=O)(OC)C(Nc1ccccc1)c1ccccc1 (configuration not stated),17µM*,10%,6%,23%,6%,4%
Nc1ccccc1-n1cccc1,32%,87%,-1%,1%,18%,-3%
COc1ccc(NC(=O)Cn2c(CCC(=O)O)ccc2-c2ccccc2)cc1,78%,7%,2%,?,3%,-11%
CCc1sc(N(C(=O)Cc2ccccc2)c2ccccc2F)nc1-c1ccc(C)cc1,10µM*,?,0%,5%,-10%,-3%
COCCCNC1=C(Cl)C(=O)c2ccccc2C1=O,2.3µM*,4.1µM*,0%,-9%,-15%,10%
COc1ccccc1N1C(=O)C2C3C=CC(CC3)C2C1=O (configuration not stated),-24%,10µM*,4%,8%,0%,22%
COc1cc(/C=C/c2nc3ccccc3c(=O)n2-c2ccc(O)cc2)ccc1O,?,-10%[0.00184 µM],0%,8%,-14%,4%
C[C@@H]1C=C(C(=O)N2CCN(Cc3ccccc3)CC2)O[C@H](OCc2ccc(CO)cc2)C1,-3%,2%,-2%,-4%,-30%,48%
O=C1NCN(c2ccccc2)C12CCN(CCCC(c1ccc(F)cc1)c1ccc(F)cc1)CC2,3.7µM*,1.9µM*,-7%,4%,?,-11%
CCC(C)c1ccc(NC(=S)NC2CCN(Cc3ccccc3)CC2)cc1 (configuration not stated),?,?,1%,-17%,10µM*,-21%
COc1ccc(-c2c[n+](CC(=O)N3c4ccccc4Sc4ccccc43)c3n2CCC3)cc1,1.7µM*,2.6µM*,0%,-7%,-4%,-17%
c1ccc2c(c1)nnn2-c1ncnc2sc3c(c12)CCCC3,3.3µM*,0%,7%,-57%,·,12%
Cc1cc(NC(=O)c2sccc2C)n(-c2nc3ccccc3[nH]2)n1,?,?,0%,4%,11µM*,69%
CCCCN(C(=O)c1cc2c(s1)CCC2)c1c(N)n(CCCC)c(=O)[nH]c1=O,8%,0%,·,·,11µM*,-11%
CC1(C#N)c2ccccc2C(Br)=CN1C(=O)c1ccccc1 (configuration not stated),?,10µM*,9%,·,6%,5%
O=C1NC[C@H](CC2CCCCC2)N(CCc2cccc(F)c2)C1=O,?,?,3%,·,12%,39%
CCOc1cc(C)ccc1OCc1nnc(SCC(=O)c2cccc([N+](=O)[O-])c2)n1C,12µM*,?,?,23%,?,-19%
CC(C)CCNC(=O)CCn1c(=S)oc2ccccc21,?,1%,-2%,·,19%,11%
Cc1ccc(-c2c[n+](CC(=O)OCc3ccccc3)c3n2CCC3)cc1,16%,20%,-1%,-5%,1%,3%
O=C1NCN(c2ccccc2)C12CCNCC2,?,2.6µM*,-2%,6%,6%,-9%
CCn1cc(C(=O)NC2CCCCCC2)c(=O)c2ccc(C)nc21,-5%,?,0%,-2%,19%,15%
O=C(CSc1nnc(Cc2cc(=O)[nH]c(=O)[nH]2)n1-c1ccc(Cl)cc1)N1CCc2ccccc21,?,2.9µM*,2%,-2%,·,·
COc1ccc(-c2cc(-c3ccc(C)cc3)n[nH]2)c(O)c1,34%,?,-5%,-7%,?,74%
O=C(NCC1CCCO1)C(c1ccccn1)N(Cc1ccccc1Cl)C(=O)CN1C(=O)c2ccccc2S1(=O)=O (configuration not stated),10%,4%,-1%,-2%,17%,1%
O=c1cc(-c2ccccc2)oc2cc(O)c(O)c(O)c12,·,·,?,·,-19%,-17%

# Compound activity from PubChem.
